PubChem BioAssay
Active and inactive are the calls of the source.

Experiments:
[1] = E. coli DRC41 culture turbidity changes, primary screen, E. coli filamentation inducer project, strain DRC41, OD650, 48 h (AID 1152);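 also: E. coli MC1000 strain DRC41 lacking acrAB efflux pump and sulA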; conditions: E. coli DRC41 (acrAB sulA), higher = more signal, called active from +8 up or from −8 down
[2] = small-molecule binders of probe aLefty1, primary screen, biochemical, small-molecule microarray, 635/667 nm fluorescence (AID 1153); conditions: higher = more signal;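 also: score merges spot fluorescence with signal-to-noise ratio from the scanned slide images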
[3] = PSAC antagonists in infected red cells, primary screen, cell-based, P. falciparum Indochina, OD700, 1 h (AID 1154); conditions: P. falciparum Indochina infected RBC osmotic lysis, higher = more signal, called active from +8 up or from −8 down
[4] = PSAC antagonists in infected red cells, primary screen, cell-based, P. falciparum Indochina, OD700, 2 h (AID 1155);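 also: lysis reports solute entry through the parasite surface anion channel PSAC; channel blockers reduce lysis of infected cells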; conditions: P. falciparum Indochina infected erythrocytes, osmotic lysis OD700; higher = more signal, called active from +8 up or from −8 down
[5] = osmotic lysis modulators in infected erythrocytes, primary screen, PSAC antagonist project, cell-based, P. falciparum Indochina, OD700, 3 h (AID 1156); conditions: higher = more signal, called active from +8 up or from −8 down
[6] = PSAC antagonists in infected red cells, primary screen, cell-based, P. falciparum Indochina, OD700, 18 h (AID 1157); conditions: P. falciparum Indochina infected erythrocytes, osmotic lysis OD700, 18 h; higher = more signal, called active from +8 up or from −8 down
[7] = modulators of S6 phosphorylation in cells, primary screen, cell-based, A549, cytoblot, luminescence, serum-stimulated (AID 1158); conditions: A549 phospho-S6 cytoblot, 5 h, higher = more signal;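 also: serum-stimulated A549 lung adenocarcinoma cells; signal is phosphorylated S6 detected by cytoblot immunostaining with HRP secondary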
[8] = biological target: NADPH oxidase 2 (Homo sapiens) (UniProt P04839); assay: NOX2-dependent H2O2 signal modulators, primary screen, NOX inhibitor project, cell-based, HEK293-NOX2, PMA-stimulated, Amplex Red fluorescence (AID 1159); conditions: 45 min, higher = more signal, called active from +8 up or from −8 down; also: test concentration not given here
[9] = biological target: NADPH oxidase 4 (Homo sapiens) (UniProt Q9NPH5); assay: NOX4-dependent H2O2 signal modulators, primary screen, NOX inhibitor project, cell-based, HEK293-NOX4, tetracycline-induced, Amplex Red fluorescence (AID 1160); conditions: 45 min, higher = more signal, called active from +8 up or from −8 down
[10] = biological target: NADPH oxidase 5 (Homo sapiens) (UniProt Q96PH1); assay: NOX5-dependent H2O2 signal modulators, primary screen, NOX inhibitor project, cell-based, HEK293-NOX5, Amplex Red fluorescence (AID 1161); conditions: HEK293-NOX5, ionomycin, 45 min, higher = more signal
[11] = A549 cell viability effects, profiling panel, calcein-AM fluorescence, 48 h, basal (AID 1162); conditions: higher = more signal; also: test concentration not given here
[12] = adipocyte viability effects, profiling panel, cell-based, 3T3-L1 adipocytes, calcein-AM fluorescence, 48 h, basal (AID 1163); conditions: 3T3-L1 adipocytes viability, higher = more signal; also: test concentration not given here
[13] = HepG2 cell viability effects, profiling panel, calcein-AM fluorescence, 48 h, basal (AID 1164); conditions: higher = more signal; also: test concentration not given here
[14] = MM1S cell viability effects, profiling panel, calcein-AM fluorescence, 48 h, basal (AID 1165); conditions: higher = more signal;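 also: viability of MM1S multiple myeloma cells under basal unstimulated conditions; test concentration not given here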
[15] = basal RPMI8226 viability, no added stimulus, profiling panel, cell-based, calcein-AM fluorescence, 48 h, PK04 Diversity Set (AID 1166); conditions: RPMI8226 myeloma viability, higher = more signal;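 also: cells grown under basal conditions without added stimulus; test concentration not given here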
[16] = basal HepG2 mitochondrial membrane potential changes, profiling panel, cell-based, JC-1 fluorescence, 24 h, 100 nL compound (AID 1167); conditions: higher = more signal; also: test concentration not given here
[17] = basal 3T3-L1 adipocyte mitochondrial potential changes, profiling panel, cell-based, JC-1 fluorescence, 3T3-L1 adipocytes, 24 h, 100 nL compound (AID 1168); conditions: JC-1 mitochondrial fluorescence, higher = more signal, called active from +8 up or from −8 down; also: test concentration not given here
[18] = basal RPMI8226 mitochondrial membrane potential changes, profiling panel, cell-based, JC-1 fluorescence, 24 h, 100 nL compound (AID 1169); conditions: RPMI8226 myeloma, JC-1 mitochondrial potential fluorescence, higher = more signal; also: test concentration not given here
[19] = basal MM1S mitochondrial membrane potential changes, profiling panel, cell-based, JC-1 fluorescence, 24 h, 100 nL compound (AID 1170); conditions: higher = more signal; also: test concentration not given here
[20] = A549 lung cancer cell viability effects, profiling panel, resazurin fluorescence, 24 h, PK04 Diversity Set (AID 1171); conditions: higher = more signal, called active from +8 up or from −8 down; also: test concentration not given here

Chain of NADPH oxidase 5 (Homo sapiens) (Q96PH1 whole entry, looked up): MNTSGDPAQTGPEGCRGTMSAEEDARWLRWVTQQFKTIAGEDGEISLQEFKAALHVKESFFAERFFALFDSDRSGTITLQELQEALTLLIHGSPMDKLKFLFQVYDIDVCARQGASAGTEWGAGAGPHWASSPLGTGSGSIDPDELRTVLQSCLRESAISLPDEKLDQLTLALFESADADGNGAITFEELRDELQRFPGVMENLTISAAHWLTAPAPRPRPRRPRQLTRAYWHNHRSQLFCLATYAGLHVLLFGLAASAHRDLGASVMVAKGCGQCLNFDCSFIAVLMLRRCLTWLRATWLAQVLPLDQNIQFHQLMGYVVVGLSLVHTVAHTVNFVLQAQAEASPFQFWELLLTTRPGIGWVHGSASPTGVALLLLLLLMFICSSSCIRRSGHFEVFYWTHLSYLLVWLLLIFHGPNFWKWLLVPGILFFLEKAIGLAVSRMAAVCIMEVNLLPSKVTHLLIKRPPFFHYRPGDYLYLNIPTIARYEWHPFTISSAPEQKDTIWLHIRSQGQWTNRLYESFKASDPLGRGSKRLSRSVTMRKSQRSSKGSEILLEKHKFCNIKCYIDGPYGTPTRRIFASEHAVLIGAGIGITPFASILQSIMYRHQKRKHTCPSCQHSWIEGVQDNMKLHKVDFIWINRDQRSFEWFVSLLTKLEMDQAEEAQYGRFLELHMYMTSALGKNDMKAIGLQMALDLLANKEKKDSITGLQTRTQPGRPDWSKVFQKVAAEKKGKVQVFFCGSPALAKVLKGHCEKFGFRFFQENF
Chain of NADPH oxidase 2 (Homo sapiens) (P04839 whole entry, looked up): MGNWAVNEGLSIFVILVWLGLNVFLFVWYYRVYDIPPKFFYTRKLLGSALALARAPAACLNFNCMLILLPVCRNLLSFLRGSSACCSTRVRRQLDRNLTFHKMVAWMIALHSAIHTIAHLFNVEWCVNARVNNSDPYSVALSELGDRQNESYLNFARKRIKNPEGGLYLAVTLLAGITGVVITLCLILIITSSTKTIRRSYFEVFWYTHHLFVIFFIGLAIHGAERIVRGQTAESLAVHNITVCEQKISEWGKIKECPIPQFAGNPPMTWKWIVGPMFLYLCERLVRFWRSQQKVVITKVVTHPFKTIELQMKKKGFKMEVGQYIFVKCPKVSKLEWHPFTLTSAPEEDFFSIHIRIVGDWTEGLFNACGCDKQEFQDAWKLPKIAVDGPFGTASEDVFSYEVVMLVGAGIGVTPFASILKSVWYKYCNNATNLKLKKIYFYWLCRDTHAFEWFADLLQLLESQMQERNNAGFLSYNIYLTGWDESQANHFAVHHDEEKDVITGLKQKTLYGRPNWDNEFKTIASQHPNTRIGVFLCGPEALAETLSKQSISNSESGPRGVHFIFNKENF
Chain of NADPH oxidase 4 (Homo sapiens) (Q9NPH5 whole entry, looked up): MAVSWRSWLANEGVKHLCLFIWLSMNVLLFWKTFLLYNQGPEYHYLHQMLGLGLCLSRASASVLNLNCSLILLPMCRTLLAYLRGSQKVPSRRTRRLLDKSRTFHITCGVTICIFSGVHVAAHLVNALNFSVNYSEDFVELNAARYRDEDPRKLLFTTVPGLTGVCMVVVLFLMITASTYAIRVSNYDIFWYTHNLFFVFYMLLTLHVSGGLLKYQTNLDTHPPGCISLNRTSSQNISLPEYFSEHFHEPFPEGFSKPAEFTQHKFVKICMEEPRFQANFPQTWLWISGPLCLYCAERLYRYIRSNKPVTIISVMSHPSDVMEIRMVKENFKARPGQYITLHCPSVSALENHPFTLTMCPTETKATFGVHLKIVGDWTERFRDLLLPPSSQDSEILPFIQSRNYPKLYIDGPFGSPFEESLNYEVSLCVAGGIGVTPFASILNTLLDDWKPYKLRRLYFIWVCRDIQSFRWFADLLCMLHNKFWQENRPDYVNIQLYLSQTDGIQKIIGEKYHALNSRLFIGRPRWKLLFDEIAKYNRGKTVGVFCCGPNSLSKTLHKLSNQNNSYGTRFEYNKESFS

Structure (SMILES) | z-score [1] | composite z-score [2] | z-score [3] | z-score [4] | z-score [5] | z-score [6] | z-score [7] | z-score [8] | z-score [9] | z-score [10] | z-score [11] | z-score [12] | z-score [13] | z-score [14] | z-score [15] | z-score [16] | z-score [17] | z-score [18] | z-score [19] | z-score [20]
COCCOC(=O)N1C(=O)[C@@]2(c3cc(C#CCCO)ccc31)[C@H](c1ccccc1OCCO)N1[C@H](c3ccccc3)[C@H](c3ccccc3)OC(=O)[C@H]1[C@@H]2C(=O)N1CCN(c2ncccn2)CC1 | -0.33 (inactive) | 0.85 | 2.52 (inactive) | 1.32 (inactive) | -0.293 (inactive) | 0.708 (inactive) | -0.262 | 1.22 (inactive) | 1.05 (inactive) | 1.16 | -0.442 | -0.692 | 0.0682 | -0.448 | -0.0718 | 0.609 | 0.188 (inactive) | -0.0523 | -1.1 | -0.467 (inactive)
CCOC(=O)C1=C[C@@H](CC)N(S(=O)(=O)c2ccc(C)cc2)[C@H]1c1ccccc1 | -1.03 (inactive) | 0.271 | 1.83 (inactive) | 0.797 (inactive) | -0.187 (inactive) | 0.415 (inactive) | -0.388 | 0.0452 (inactive) | -0.606 (inactive) | -0.182 | -0.934 | -0.167 | -0.342 | -0.922 | -1.37 | -0.378 | -1.31 (inactive) | 0.649 | -0.894 | 1.46 (inactive)
COC(=O)[C@@]1(Cc2ccccc2N=[N+]=[N-])COC(c2ccc(OCCCO)cc2)=N1 | -1.01 (inactive) | 0.933 | 24.3 (active) | 8.54 (active) | 3.35 (inactive) | 1.03 (inactive) | -0.317 | -1.38 (inactive) | -0.156 (inactive) | -1.63 | -0.851 | -1.01 | -0.388 | -3.53 | -2.82 | -0.472 | -0.605 (inactive) | -0.125 | -0.0849 | 0.468 (inactive)
O=C(CS)NCCCCCCNC(=O)[C@H]1C[C@H]2C(=O)NCC(=O)N2[C@H]1c1ccc(O)cc1 | -0.618 (inactive) | -0.0969 | 2.33 (inactive) | 0.141 (inactive) | -2.02 (inactive) | 0.23 (inactive) | -0.598 | 1.45 (inactive) | 0.407 (inactive) | -0.391 | 0.324 | 0.277 | 0.555 | -0.31 | 0.325 | -0.32 | -0.607 (inactive) | -0.645 | -0.459 | -0.27 (inactive)
COC(=O)c1ccc(OC)c(/C=C\CC(OC(C)=O)c2ccccc2)c1 (stereo not given) | 0.0491 (inactive) | -0.795 | 8.02 (active) | 0.898 (inactive) | -0.358 (inactive) | 0.303 (inactive) | -0.0878 | 0.0248 (inactive) | 0.415 (inactive) | -1.65 | -1.01 | 0.386 | -0.753 | -1.4 | -2.39 | -0.995 | -1.15 (inactive) | -0.578 | 0.0862 | 0.519 (inactive)
COC(=O)C1=CC(CCCO)=CC(C2CC2)N(Cc2sc3ccccc3c2Cl)C=C1C(=O)OC (stereo not given) | -0.899 (inactive) | 0.335 | 10.6 (active) | 2.09 (inactive) | 0.901 (inactive) | 1.23 (inactive) | -0.18 | -0.986 (inactive) | -1.76 (inactive) | 0.19 | -0.637 | 0.326 | -0.514 | -2.99 | -4.06 | 0.00468 | 0.235 (inactive) | -0.915 | 0.00801 | 0.0509 (inactive)
CC(C)N1C(=O)[C@@]2(c3ccc([N+](=O)[O-])cc3)CC(=O)N(CC34CC5CC(CC(C5)C3)C4)[C@@H]2c2ccc(CO)cc21 | 0.0258 (inactive) | 1.04 | 0.297 (inactive) | 0.328 (inactive) | 0.0625 (inactive) | 0.131 (inactive) | -0.561 | 0.306 (inactive) | -0.0646 (inactive) | 0.607 | 0.192 | -1.22 | 1.36 | 0.496 | 0.13 | 0.396 | 0.888 (inactive) | -0.361 | -0.512 | -0.695 (inactive)
C=CC[C@@]1(C(=O)N2CCOCC2)N=C(c2ccc(OCCCO)cc2)O[C@@H]1c1ccccc1N=[N+]=[N-] | 0.483 (inactive) | 0.571 | 35.1 (active) | 28.1 (active) | 3.17 (inactive) | 7.41 (inactive) | 1.92 | -2.14 (inactive) | -0.164 (inactive) | -2.02 | -0.168 | 1.02 | 0.249 | -0.791 | -1.96 | 1.38 | 1.57 (inactive) | -0.97 | -1.71 | -0.915 (inactive)
O=C1OCCC=C[C@H]2OC34C=CCN(Cc5ccccc5)C(=O)[C@H]3N(CCCCCO)C(=O)[C@@H]4C12 (stereo not given in full) | 1.8 (inactive) | 0.282 | 1.77 (inactive) | 0.18 (inactive) | 2.12 (inactive) | 0.551 (inactive) | 0.469 | 1.39 (inactive) | 0.701 (inactive) | 1.38 | 0.412 | -0.0568 | 0.889 | 1.81 | 0.593 | 0.756 | 0.498 (inactive) | 0.231 | -0.967 | 0.872 (inactive)
